A selection: hits, their analogues and other compounds. The true share with any hit is near 0.79%.
LANA-H2B inh = blocks KSHV LANA binding to histone H2A/H2B. Q9QR71. cell-free LANA-H2A/H2B peptide, fluorescence polarization. inhibition, % (no concentration beside the values). 0.6% of 320,000 active; in the data active = inhibition mostly above about 10%, no sharp cut-off; inactive = mostly below about 6.7%
DAGLB inhibitor = diacylglycerol lipase beta (human) inhibition | Q8NCG7 | 0.059% of 340,000 active | inhibition, % at 5.17 µM | HEK293T DAGLB membrane lysate, EnzChek fluorogenic substrate; in the data active = inhibition above about 34%;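 note: 0% = enzyme with vehicle and 100% = wells lacking enzyme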
Target sequence (Q8NCG7 whole entry, looked up): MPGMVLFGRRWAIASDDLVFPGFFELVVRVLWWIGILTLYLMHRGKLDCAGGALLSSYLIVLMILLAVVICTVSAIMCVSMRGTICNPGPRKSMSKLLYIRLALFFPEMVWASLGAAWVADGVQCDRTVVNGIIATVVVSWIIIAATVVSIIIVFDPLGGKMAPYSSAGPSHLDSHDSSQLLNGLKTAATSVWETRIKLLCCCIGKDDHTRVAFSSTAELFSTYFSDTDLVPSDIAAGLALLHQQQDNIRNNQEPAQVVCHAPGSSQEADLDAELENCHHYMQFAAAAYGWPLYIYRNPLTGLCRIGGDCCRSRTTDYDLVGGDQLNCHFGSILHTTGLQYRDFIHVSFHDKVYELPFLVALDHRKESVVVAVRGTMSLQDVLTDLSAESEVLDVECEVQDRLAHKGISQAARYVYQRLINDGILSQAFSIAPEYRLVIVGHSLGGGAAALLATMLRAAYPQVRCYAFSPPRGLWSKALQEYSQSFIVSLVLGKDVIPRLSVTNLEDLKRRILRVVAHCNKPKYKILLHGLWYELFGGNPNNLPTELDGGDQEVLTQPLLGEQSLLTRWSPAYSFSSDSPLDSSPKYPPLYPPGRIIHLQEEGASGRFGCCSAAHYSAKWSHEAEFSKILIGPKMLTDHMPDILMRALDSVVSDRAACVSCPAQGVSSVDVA
iPSC survival up = hiPSC single-cell survival enhancement | ATPlite luminescence; 100% = ROCK inhibitor wells, 0% = DMSO | survival enhancement, % at 20 µM | 0.044% of 360,000 active | AID 602274; in the data active = survival enhancement above about 18%;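 note: cells exposed to compounds for 16 hours before the ATP read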
HDAC3 inhib = blocks human histone deacetylase 3 | O15379 | recombinant HDAC3, fluorogenic peptide/trypsin coupled, fluorescence | inhibition, % at 8.3 µM | 0.15% of 320,000 active; in the data active = inhibition above about 26%, passing the limit was not always enough; inconclusive = no clear call, values can overlap the other calls
Active calls of the source: *; ? = inconclusive; . = not tested or not shown; + = active, no number.

SMILES	LANA-H2B inh	DAGLB inhibitor	iPSC survival up	HDAC3 inhib
CC(O)(c1ccccc1)c1ccc2ccccc2n1 (stereo unspecified)	.	-3.2	-0.5	.
Cc1ccc(C(=O)CSc2cc(C)nc(SCC(=O)c3ccccc3)n2)cc1	-4.0	-22.5	0.3	1.9
O=C(CN1CCCC1)NCc1ccccc1	0.1	-0.9	-0.4	-2.7
O=C(O)c1ccc(S(=O)(=O)Nc2cccc(CP(=O)(c3ccccc3)c3ccccc3)c2)cc1	-3.0	-0.2	0.0	-8.9
CCN(CC)C(=O)c1cccc(-c2csc(C(C)(NC(C)=O)c3ccc(OC)cc3)n2)c1 (stereo unspecified)	.	.	-2.2	.
C=CCN1C(=O)/C(=C2\SC(N3CCOCC3)=NC2=O)c2cc(Br)ccc21	19.1*	1.5	6.6	0.5
COc1cccc(C(=S)N2CCCC2)c1OC	0.7	1.5	0.0	19.8
COc1ccc(C(=O)n2nnc3ccccc32)cc1Br	6.3	2.5	-0.9	95.7*
COc1ccc(C(=O)n2nnc3ccccc32)cc1OC	-1.2	-3.4	2.7	69.6*
CN(Cc1ccc(Cl)cc1)C(=O)CNC(=O)C12CC3CC(CC(C3)C1)C2	8.8	-0.8	-0.5	5.4
CC1C/C(=N\NC(=O)c2ccc([N+](=O)[O-])cc2)CC(C)(C)C1 (stereo unspecified)	2.3	0.9	-0.5	0.2
Cc1cc(Br)cnc1NC(=S)Nc1ccc(F)cc1F	-0.7	0.4	-0.2	4.7
CC(C)(C)OC(=O)C[C@@H]1C/C=C\C[C@H](CC(=O)N[C@H](CO)Cc2ccccc2)C(=O)N[C@H](Cc2ccccc2)COC1=O	-2.4	-4.7	-2.8	1.6
CCCc1c(C(=O)Nc2ccc(OC)cc2)cnn1-c1ccccc1	2.8	-5.9	-0.2	1.5
Cc1cc(C(=O)NC(CC(C)C)C(=O)O)cc(C)c1[N+](=O)[O-] (stereo unspecified)	25.1*	-1.4	-0.4	-0.3
OCc1ccccc1-c1cnc2sc(NCc3ccc(F)cc3)nn12	.	.	1.4	.
C#CCOCCOCCOCCNc1nc(N2CCN(C(=O)[C@H](CCC(=O)O)n3cc([C@@H](N)CC(N)=O)nn3)CC2)nc(N2CCN(C(=O)[C@H](CCC(=O)O)n3cc([C@@H](N)CC(N)=O)nn3)CC2)n1	156.0*	0.9	0.8	-13.2
Cn1ncc(Cl)c1C(=O)NCC1CCCO1 (stereo unspecified)	13.6*	0.5	-0.5	-2.1
CC1C/C(=N\NC(=O)c2ccc(NS(=O)(=O)c3ccc(Br)cc3)cc2)CC(C)(C)C1 (stereo unspecified)	-0.5	-7.1	-1.4	36.9*
Oc1c(N=NC(=S)Nc2ccccc2F)c2ccccc2n1Cc1ccc(Cl)cc1	20.6*	1.2	-0.6	-0.7
CC(=O)Nc1ccc(S(=O)(=O)NCC2CCC(C(=O)NC(C)c3ccc4c(c3)OCCO4)CC2)cc1 (stereo unspecified)	1.5	.	.	0.8
Cc1nc2ccccc2c2c1C(=O)NC2=O	27.4*	.	.	-2.7
CCn1cc(C(=O)NCCCOC)c(=O)c2cc(S(=O)(=O)N3CCCC3)ccc21	14.0*	-2.1	-0.6	10.2
COc1ccc([N+](=O)[O-])cc1C(=O)NCCOc1ccc(Cl)cc1	-4.4	1.1	0.7	4.0
C=CCN(CC=C)C(=O)C1CCN(S(=O)(=O)c2ccc(N3CCCC3=O)cc2)CC1	14.5*	0.2	0.2	-3.5
SMILES	LANA-H2B inh	DAGLB inhibitor	iPSC survival up	HDAC3 inhib
COc1ccc(CNC(=O)C2CCCN(c3nn4c(=O)cc(C)nc4s3)C2)cc1 (stereo unspecified)	5.9	3.6	1.0	7.9
Cn1[nH]c(-c2ccccc2)c(/C=N/O)c1=O	29.3*	.	-1.1	-10.5
Cc1ccccc1NC(=O)C(C)OC(=O)CCC(=O)c1ccccc1 (stereo unspecified)	.	-0.1	-1.8	.
CC(C)(C)OC(=O)C[C@H]1C/C=C\C[C@H](CC(=O)N[C@H](CO)Cc2ccccc2)C(=O)N[C@H](Cc2ccccc2)COC1=O	82.6*	-0.8	3.0	3.2
CC1CC(C)CN(c2nc3c(c(=O)n(C)c(=O)n3C)n2CCSc2ncccn2)C1 (stereo unspecified)	21.9*	-1.9	-0.6	-11.7
COc1ccc2c(c1)c(=O)oc1cc3occ(C(C)(C)C)c3cc12	12.1*	-1.1	3.6	-7.2
COc1ccc(Cl)cc1NC(=O)C1CSC(c2ccncc2)=N1 (stereo unspecified)	0.1	-5.5	-1.4	2.9
CC(C)CC(=O)c1c[nH]c(C(=O)N2CCN(Cc3ccccc3)CC2)c1	+	0.2	-0.4	1.2
C#CCOCCOCCOCCNc1nc(N2CCN(C(=O)[C@H](CC(N)=O)n3cc([C@@H](N)CC(N)=O)nn3)CC2)nc(N2CCN(C(=O)[C@H](CC(N)=O)n3cc([C@@H](N)CC(N)=O)nn3)CC2)n1	4.0	-1.0	4.2	-12.8
CCOc1ccc(NC(=O)COC(=O)CCN2C(=O)C3CC=CCC3C2=O)cc1OCC (stereo unspecified)	40.2*	5.4	0.0	-6.0
COc1ccc(C(=O)N/N=C\c2coc3ccccc3c2=O)cc1	7.8	-1.1	-0.2	88.7*
Cc1cccc(C)c1NC(=O)COC(=O)c1c2c(nc3ccccc13)/C(=C\c1ccc3c(c1)OCO3)CCC2	62.5*	-47.0	-1.9	3.9
CC1CCCC(C)N1C(=O)c1cc2ncc(CCCl)cn2n1 (stereo unspecified)	13.0*	2.6	2.2	-1.9
Cc1ccc(C2(C)NC(=O)N(CC(=O)NNC(=O)c3ccccc3F)C2=O)cc1 (stereo unspecified)	21.5*	0.3	0.8	0.4
CN(CC(=O)NC(=O)NCc1ccccc1)CC(=O)Nc1ccc(Cl)c(Cl)c1	-2.2	0.5	0.3	11.8
N#Cc1c(Cl)cccc1Oc1ccc(S(=O)(=O)Nc2ccccc2)cc1	-4.2	.	0.2	-4.1
Cc1cc(Oc2ccc(C)c(Cl)c2)nc(SCC(=O)c2ccccc2)n1	16.2*	-13.7	0.9	-9.5
CCOC(=O)C(NC(=O)N(C)C)(Nc1sc(C)c(CC)c1C#N)C(F)(F)F (stereo unspecified)	3.8	0.7	0.8	31.8*
COc1ccc(CC(=O)Nc2nccs2)cc1OC	-7.6	3.7	-0.1	-1.0
Cc1ccc(Nc2c(-c3ccco3)nc3nc(C)cc(C)n23)cc1	21.2*	4.3	3.2	5.1
COc1ccc(NC(=O)C2CCCN(c3nn4c(=O)cc(C)nc4s3)C2)c(OC)c1 (stereo unspecified)	10.9*	-0.3	-0.4	3.0
COc1cc(NC(=O)Cc2ccccc2)ccc1NC(=O)c1ccccc1	3.2	-2.7	0.5	-6.2
COc1cccc(C(=O)SC2=NCCS2)c1	-8.1	-3.1	-1.4	48.7*
CC(=O)c1ccc(NC(=S)Nc2ccc(Br)c(Cl)c2)cc1	35.8*	1.2	-0.8	14.2
C=CCN(CC=C)C(=O)C1CCN(S(=O)(=O)c2ccc(-n3cnnn3)cc2)CC1	-2.2	-1.0	-0.3	0.0
O=C(Oc1ccccc1/C=C\C(=O)c1cc2ccccc2o1)c1ccccc1	0.5	3.0	-3.8	-1.9
CCCCNc1nc2c(c(=O)[nH]c(=O)n2C)n1CCCc1ccccc1	.	1.2	3.7	.
O=C(O)CC1S/C(=N/N=C/c2ccccn2)NC1=O (stereo unspecified)	23.6*	0.1	-0.5	7.6
Clc1ccsc1-c1ccnc(-n2cccc2)n1	0.8	-1.2	-0.2	-0.4
CC(C)(C)Nc1nc(Cl)nc(NC(C)(C)C)n1	-0.5	-8.1	3.3	-1.0

Screening data: PubChem BioAssay, several laboratories
